Of roughly 8,800 targets only a part is listed; those with a hit were picked by preference. About 0.5% of all pairs of compound and target were hits. Unmarked numbers belong to inactive results.
How the values were obtained:
Assay in all cases: log2 fold change, soluble protein after heating vs DMSO (PISA); higher = thermal stabilisation; K562 lysate, 10 uM; active = over 0.2 and 3.5 SD of the protein, either way, in both replicates (recomputed)
[1] = compound: CN1CC[C@H](c2c(O)cc(O)c3c(=O)cc(-c4ccccc4Cl)oc23)[C@H](O)C1 [alvocidib]
Outline: (§1)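 Values give the log-two fold change in thermal stability against solvent controls, from duplicates. Crude K562 extract at 1 mg/mL protein, made by dounce homogenisation in PBS pH 7.4 with 1 mM MgCl2, was treated with 10 μM compound for 30 min. After 3 min heating across 48°C-58°C, aliquots were pooled, adjusted to 0.5% NP-40 at 4°C and centrifuged at 21,000xg for 90 min. The supernatant was measured by TMTpro 16plex LC-MS/MS with channel sums equalised.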

[2] = compound: CN1CCc2c(c3ccccc3n2Cc2ccc(C(=O)NO)cc2)C1 [Tubastatin A]
Outline: as §1

[3] = compound: CNC(=O)C1=CC=CC=C1NC2=NC(=NC=C2Cl)NC3=C(C=C(C=C3)N4CCOCC4)OC
Outline: as §1

[4] = compound: CNC(=O)c1ccc(Nc2ncc(C(F)(F)F)c(NCc3nccnc3N(C)S(C)(=O)=O)n2)cc1 [defactinib]
Outline: as §1

[5] = compound: CNc1nc(-c2ccc3c(N)n[nH]c3c2)cc(N2C[C@@H](C(=O)NC3CCCCC3)CC[C@H]2C)n1
Outline: as §1

[6] = compound: COC(=O)N[C@@H](C)CNc1nccc(-c2cn(C(C)C)nc2-c2cc(Cl)cc(NS(C)(=O)=O)c2F)n1 [encorafenib]
Outline: as §1

[7] = compound: COC(=O)[C@H](CCSC)NC(=O)C1=C(C=C(C=C1)NC[C@H](CS)N)C2=CC=CC=C2
Outline: as §1

[8] = compound: COc1cc(Nc2ncc3c(n2)-c2ccc(Cl)cc2C(c2c(F)cccc2OC)=NC3)ccc1C(=O)O [alisertib]
Outline: as §1

[9] = compound: COc1cc2nc(-c3cc(F)ccc3O)nc(N[C@@H]3CNC[C@H]3C(C)(C)O)c2cc1OC
Outline: as §1

[10] = compound: COc1cc2ncnc(Nc3ccc(F)c(Cl)c3)c2cc1OCCCN1CCOCC1 [gefitinib]
Outline: as §1

[11] = compound: CS(=O)(=O)CCNCc1ccc(-c2ccc3ncnc(Nc4ccc(OCc5cccc(F)c5)c(Cl)c4)c3c2)o1 [lapatinib]
Outline: as §1

[12] = compound: CS(=O)(=O)N1CCN(Cc2cc3nc(-c4cccc5[nH]ncc45)nc(N4CCOCC4)c3s2)CC1 [pictilisib]
Outline: as §1

[13] = compound: C[C@@H](Oc1cc(-c2cnn(C3CCNCC3)c2)cnc1N)c1c(Cl)ccc(F)c1Cl [crizotinib]
Outline: as §1

[14] = compound: C[C@H](C1=CC=C(C=C1)C(=O)NC2=C3C=CNC3=NC=C2)N
Outline: as §1

[15] = compound: C[C@H](Nc1ncnc2nc[nH]c12)c1cc2cccc(Cl)c2c(=O)n1-c1ccccc1 [duvelisib]
Outline: as §1

[16] = compound: Cc1cc(Nc2cc(CN3CCOCC3)c3nc(C)c(Cc4ccc(Cl)cc4F)n3n2)n[nH]1 [gandotinib]
Outline: as §1

[17] = compound: Cc1cc(Nc2cc(N3CCN(C)CC3)nc(Sc3ccc(NC(=O)C4CC4)cc3)n2)n[nH]1 [tozasertib]
Outline: as §1

[18] = compound: Cc1ccc(-n2nc(C(C)(C)C)cc2NC(=O)Nc2ccc(OCCN3CCOCC3)c3ccccc23)cc1 [doramapimod]
Outline: as §1

[19] = compound: Cc1ccc(NC(=O)c2ccc(CN3CC[C@H](N(C)C)C3)c(C(F)(F)F)c2)cc1Nc1nccc(-c2cncnc2)n1 [bafetinib]
Outline: as §1

[20] = compound: Cc1cccc(CC(=O)N2CCc3c2ccc(-c2cn(C)c4ncnc(N)c24)c3F)n1
Outline: as §1

UniProt Q9BRA0, sequence (Q9BRA0 whole entry, looked up): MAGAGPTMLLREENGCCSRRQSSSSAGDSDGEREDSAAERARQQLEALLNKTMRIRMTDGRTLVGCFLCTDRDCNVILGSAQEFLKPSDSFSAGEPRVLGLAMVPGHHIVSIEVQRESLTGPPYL
UniProt Q9BZD4, sequence (Q9BZD4 whole entry, looked up): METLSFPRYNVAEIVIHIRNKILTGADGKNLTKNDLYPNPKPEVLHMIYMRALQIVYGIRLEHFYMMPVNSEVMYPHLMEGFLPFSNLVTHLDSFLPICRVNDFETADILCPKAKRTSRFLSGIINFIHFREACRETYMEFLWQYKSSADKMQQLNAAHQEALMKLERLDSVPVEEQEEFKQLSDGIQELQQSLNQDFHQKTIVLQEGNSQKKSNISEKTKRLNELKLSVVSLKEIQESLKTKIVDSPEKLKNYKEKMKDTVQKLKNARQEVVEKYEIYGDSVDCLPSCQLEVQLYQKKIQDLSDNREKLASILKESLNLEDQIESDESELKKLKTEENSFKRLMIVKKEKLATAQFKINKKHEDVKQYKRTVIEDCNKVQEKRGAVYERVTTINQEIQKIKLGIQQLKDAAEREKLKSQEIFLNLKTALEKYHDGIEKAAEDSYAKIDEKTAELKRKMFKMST
UniProt Q13469, sequence (Q13469 whole entry, looked up): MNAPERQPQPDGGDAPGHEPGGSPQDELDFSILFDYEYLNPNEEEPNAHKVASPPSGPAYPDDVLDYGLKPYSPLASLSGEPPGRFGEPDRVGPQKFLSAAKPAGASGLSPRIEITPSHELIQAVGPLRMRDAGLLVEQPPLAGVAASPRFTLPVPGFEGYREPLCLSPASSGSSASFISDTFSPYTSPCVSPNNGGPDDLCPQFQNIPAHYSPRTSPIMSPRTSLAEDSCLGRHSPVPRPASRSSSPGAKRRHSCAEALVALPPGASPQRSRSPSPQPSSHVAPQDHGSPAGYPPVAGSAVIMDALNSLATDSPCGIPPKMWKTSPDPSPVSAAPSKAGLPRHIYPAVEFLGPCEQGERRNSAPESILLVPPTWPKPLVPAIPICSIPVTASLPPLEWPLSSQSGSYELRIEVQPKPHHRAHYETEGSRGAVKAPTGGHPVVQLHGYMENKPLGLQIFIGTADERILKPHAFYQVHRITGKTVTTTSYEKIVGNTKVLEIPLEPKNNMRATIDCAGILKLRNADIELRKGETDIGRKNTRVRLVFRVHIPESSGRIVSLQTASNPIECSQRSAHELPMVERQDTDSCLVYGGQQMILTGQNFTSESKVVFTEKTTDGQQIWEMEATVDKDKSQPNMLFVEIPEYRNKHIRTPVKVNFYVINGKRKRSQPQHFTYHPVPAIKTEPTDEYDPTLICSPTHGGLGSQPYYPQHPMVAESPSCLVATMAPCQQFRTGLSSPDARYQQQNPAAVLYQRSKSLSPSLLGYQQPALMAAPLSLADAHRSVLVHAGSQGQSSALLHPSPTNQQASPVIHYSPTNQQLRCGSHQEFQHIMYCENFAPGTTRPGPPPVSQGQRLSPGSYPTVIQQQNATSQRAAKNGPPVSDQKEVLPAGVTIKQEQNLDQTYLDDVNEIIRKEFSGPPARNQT
UniProt P20585, sequence (P20585 whole entry, looked up): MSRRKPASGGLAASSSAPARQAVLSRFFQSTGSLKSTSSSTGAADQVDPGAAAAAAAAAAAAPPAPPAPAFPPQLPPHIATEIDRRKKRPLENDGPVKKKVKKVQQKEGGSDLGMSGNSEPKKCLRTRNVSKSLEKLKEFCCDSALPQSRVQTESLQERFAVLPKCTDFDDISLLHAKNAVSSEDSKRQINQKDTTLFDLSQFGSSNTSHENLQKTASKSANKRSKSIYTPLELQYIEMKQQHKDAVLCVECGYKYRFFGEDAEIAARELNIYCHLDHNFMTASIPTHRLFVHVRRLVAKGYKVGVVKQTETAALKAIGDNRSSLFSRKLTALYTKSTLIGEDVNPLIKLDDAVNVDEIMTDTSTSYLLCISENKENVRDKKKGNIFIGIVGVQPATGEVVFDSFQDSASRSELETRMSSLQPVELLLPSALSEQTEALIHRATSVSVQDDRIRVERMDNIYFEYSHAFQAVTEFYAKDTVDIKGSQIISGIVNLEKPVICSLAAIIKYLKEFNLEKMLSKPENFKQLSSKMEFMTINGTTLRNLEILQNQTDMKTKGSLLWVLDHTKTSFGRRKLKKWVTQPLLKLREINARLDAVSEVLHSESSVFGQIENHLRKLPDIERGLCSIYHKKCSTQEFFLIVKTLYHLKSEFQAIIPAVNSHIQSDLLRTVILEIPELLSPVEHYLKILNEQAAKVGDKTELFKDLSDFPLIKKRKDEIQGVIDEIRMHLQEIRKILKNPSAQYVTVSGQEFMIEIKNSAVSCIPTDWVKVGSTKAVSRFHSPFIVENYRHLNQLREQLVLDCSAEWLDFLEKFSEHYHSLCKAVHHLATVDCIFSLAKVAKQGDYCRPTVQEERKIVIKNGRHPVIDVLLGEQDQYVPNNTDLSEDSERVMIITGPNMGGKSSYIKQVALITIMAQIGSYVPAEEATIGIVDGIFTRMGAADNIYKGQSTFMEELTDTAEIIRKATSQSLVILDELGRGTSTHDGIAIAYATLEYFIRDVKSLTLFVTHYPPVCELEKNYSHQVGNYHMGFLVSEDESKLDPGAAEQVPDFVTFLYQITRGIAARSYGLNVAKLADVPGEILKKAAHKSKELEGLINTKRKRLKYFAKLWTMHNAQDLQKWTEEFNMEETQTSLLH
UniProt Q8NC60, sequence (Q8NC60 whole entry, looked up): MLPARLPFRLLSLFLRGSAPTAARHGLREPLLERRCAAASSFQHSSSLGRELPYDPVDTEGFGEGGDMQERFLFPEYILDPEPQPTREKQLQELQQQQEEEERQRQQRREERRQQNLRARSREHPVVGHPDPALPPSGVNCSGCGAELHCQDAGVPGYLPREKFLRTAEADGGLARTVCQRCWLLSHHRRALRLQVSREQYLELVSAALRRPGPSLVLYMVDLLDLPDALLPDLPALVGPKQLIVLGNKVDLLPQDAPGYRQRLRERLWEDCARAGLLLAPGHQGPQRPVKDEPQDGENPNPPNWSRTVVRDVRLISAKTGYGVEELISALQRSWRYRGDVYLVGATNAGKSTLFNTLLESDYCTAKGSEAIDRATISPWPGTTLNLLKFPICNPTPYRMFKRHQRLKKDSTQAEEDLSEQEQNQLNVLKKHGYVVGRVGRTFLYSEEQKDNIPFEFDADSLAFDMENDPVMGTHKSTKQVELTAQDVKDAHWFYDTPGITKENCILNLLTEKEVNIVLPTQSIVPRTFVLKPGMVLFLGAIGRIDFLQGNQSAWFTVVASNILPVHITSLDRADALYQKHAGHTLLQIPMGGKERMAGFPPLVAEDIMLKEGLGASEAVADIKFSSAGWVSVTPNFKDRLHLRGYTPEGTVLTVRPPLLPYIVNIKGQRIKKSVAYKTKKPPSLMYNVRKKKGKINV
UniProt Q9NZJ9, sequence (Q9NZJ9 whole entry, looked up): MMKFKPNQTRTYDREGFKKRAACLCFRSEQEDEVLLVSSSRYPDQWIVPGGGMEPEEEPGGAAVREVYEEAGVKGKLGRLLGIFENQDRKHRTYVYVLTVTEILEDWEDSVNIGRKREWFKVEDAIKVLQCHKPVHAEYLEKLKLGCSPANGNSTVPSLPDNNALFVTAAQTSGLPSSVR
UniProt Q6GQQ9, sequence (Q6GQQ9 whole entry, looked up): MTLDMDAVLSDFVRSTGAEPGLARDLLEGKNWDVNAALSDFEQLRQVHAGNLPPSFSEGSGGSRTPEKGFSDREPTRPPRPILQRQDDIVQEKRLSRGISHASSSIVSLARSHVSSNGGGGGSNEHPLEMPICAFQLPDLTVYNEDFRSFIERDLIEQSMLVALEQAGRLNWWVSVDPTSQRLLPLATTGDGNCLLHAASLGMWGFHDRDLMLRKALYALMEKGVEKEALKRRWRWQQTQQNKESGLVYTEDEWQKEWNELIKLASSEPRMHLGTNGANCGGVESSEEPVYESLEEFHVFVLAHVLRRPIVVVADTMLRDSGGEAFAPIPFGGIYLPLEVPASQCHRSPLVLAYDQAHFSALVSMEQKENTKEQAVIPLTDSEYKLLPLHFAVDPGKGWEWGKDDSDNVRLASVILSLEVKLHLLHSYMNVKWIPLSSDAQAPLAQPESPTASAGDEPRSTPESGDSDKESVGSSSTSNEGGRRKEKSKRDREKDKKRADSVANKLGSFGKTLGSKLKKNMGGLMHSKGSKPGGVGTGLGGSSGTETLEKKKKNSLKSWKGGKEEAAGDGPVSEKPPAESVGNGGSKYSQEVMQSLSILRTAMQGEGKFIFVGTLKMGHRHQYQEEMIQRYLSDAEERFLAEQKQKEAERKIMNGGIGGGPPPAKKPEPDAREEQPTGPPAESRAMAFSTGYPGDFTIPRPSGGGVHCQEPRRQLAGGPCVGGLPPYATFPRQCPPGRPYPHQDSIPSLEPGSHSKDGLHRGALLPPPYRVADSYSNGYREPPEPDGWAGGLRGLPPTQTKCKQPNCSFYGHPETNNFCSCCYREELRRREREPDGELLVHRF
UniProt Q9Y5A7, sequence (Q9Y5A7 whole entry, looked up): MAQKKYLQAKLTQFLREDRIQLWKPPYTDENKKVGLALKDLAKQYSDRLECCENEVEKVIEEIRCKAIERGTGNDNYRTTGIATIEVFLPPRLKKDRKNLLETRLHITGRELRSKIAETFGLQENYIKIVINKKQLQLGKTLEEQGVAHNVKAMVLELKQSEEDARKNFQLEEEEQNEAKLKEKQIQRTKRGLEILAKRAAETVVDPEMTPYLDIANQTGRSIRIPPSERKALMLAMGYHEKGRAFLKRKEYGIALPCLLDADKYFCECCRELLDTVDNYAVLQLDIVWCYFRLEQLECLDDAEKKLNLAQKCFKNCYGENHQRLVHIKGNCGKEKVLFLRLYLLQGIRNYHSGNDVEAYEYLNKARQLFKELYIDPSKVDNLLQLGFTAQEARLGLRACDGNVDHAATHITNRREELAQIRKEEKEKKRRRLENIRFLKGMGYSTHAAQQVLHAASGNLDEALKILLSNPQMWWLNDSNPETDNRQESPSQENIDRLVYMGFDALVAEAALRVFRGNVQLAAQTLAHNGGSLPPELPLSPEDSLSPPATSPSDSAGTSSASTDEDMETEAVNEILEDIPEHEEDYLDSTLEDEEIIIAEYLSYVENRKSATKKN

Target | log2 fold change [1] | log2 fold change [2] | log2 fold change [3] | log2 fold change [4] | log2 fold change [5] | log2 fold change [6] | log2 fold change [7] | log2 fold change [8] | log2 fold change [9] | log2 fold change [10] | log2 fold change [11] | log2 fold change [12] | log2 fold change [13] | log2 fold change [14] | log2 fold change [15] | log2 fold change [16] | log2 fold change [17] | log2 fold change [18] | log2 fold change [19] | log2 fold change [20]
NOSIP (UniProt Q9Y314) | -0.02 | -0.156 | 0.018 | 0.05 | 0.004 | 0.014 | 0.02 | -0.016 | 0.015 | -0.049 | -0.03 | -0.042 | -0.026 | 0.02 | -0.004 | 0.017 | -0.053 | 0.013 | -0.003 | 0.038
NLRP2 (UniProt Q9NX02) | 0.034 | -0.227 | 0 | 0.024 | -0.044 | 0.034 | -0.239 (active) | -0.025 | 0 | -0.012 | 0.004 | -0.025 | -0.029 | 0.091 | 0.005 | -0.049 | 0.005 | 0.051 | -0.023 | -0.018
NUDT4 (UniProt Q9NZJ9) | -0.001 | -0.149 | 0.063 | 0.153 | -0.066 | 0.051 | -0.17 | -0.036 | 0.001 | -0.052 | -0.01 | -0.055 | 0.032 | 0.166 | -0.039 | -0.188 | -0.022 | -0.076 | 0.117 | -0.304 (active)
OLA1 (UniProt Q9NTK5) | -0.002 | -0.095 | 0.019 | -0.029 | -0.02 | 0.008 | -0.004 | 0.017 | 0.011 | -0.026 | -0.009 | 0.013 | -0.005 | -0.088 | 0.007 | -0.035 | 0.025 | 0.018 | 0.024 | 0.052
NAA38 isoform 2 (UniProt Q9BRA0) | -0.143 | -0.005 | 0.01 | 0.013 | 0.03 | -0.022 | 0.001 | 0.05 | 0.022 | -0.017 | -0.028 | -0.018 | 0.001 | -0.382 (active) | -0.016 | 0.202 | 0.062 | -0.088 | -0.041 | 0.244 (active)
OTUD7B (UniProt Q6GQQ9) | -0.052 | -0.099 | 0.005 | 0.022 | -0.011 | 0.042 | 0.049 | -0.006 | -0.031 | 0.062 | 0.033 | 0.025 | -0.099 | 0.006 | -0.041 | 0.032 | -0.01 | -0.012 | -0.003 | 0.003
ORC5 (UniProt O43913) | 0.001 | -0.163 | 0.001 | 0.062 | -0.008 | 0.049 | 0.165 | -0.004 | 0.006 | -0.011 | -0.014 | -0.049 | -0.137 | -0.009 | -0.016 | -0.113 | -0.023 | 0.027 | -0.069 | 0.045
MTHFD1L (UniProt B7ZM99) | 0.029 | -0.084 | 0.02 | 0.034 | -0.01 | -0.041 | 0.072 | 0.032 | 0.009 | -0.007 | -0.075 | -0.036 | -0.036 | 0.017 | 0.026 | -0.039 | 0.002 | 0.035 | -0.054 | 0.018
NOA1 (UniProt Q8NC60) | -0.016 | -0.11 | 0.063 | -0.076 | 0.063 | -0.049 | -0.023 | 0.039 | 0.023 | -0.042 | -0.043 | 0.032 | -0.052 | -0.282 | 0.014 | 0.039 | -0.034 | 0.021 | -0.221 | 0.167
NUP93 (UniProt Q8N1F7) | -0.006 | -0.085 | -0.013 | 0.023 | -0.097 | 0.029 | 0.027 | 0.01 | -0.007 | 0.014 | -0.011 | -0.029 | -0.03 | -0.027 | -0.03 | -0.158 | 0.015 | 0.022 | -0.054 | 0.07
NUB1 (UniProt Q9Y5A7) | 0.033 | -0.095 | 0.037 | -0.007 | 0.014 | 0.022 | 0.038 | -0.012 | -0.004 | -0.049 | -0.002 | -0.022 | 0.012 | 0.009 | -0.004 | 0.011 | 0.027 | -0.023 | -0.047 | -0.002
NFKBIB (UniProt Q15653) | -0.146 | -0.077 | 0.053 | -0.007 | -0.006 | 0.006 | 0.06 | 0 | -0.031 | 0.064 | 0.093 | -0.011 | -0.055 | -0.36 (active) | 0.004 | 0.095 | -0.024 | 0.024 | -0.049 | 0.127
NUP133 (UniProt Q8WUM0) | -0.08 | -0.111 | -0.007 | 0.035 | -0.028 | 0.039 | 0.002 | -0.009 | 0.011 | -0.003 | -0.007 | -0.01 | -0.093 | -0.075 | -0.01 | 0.251 (active) | 0.042 | 0.061 | -0.074 | 0.218
MSH3 (UniProt P20585) | 0.021 | -0.004 | 0.008 | 0.023 | 0.057 | 0.02 | -0.013 | -0.027 | 0.006 | -0.012 | -0.021 | -0.005 | -0.004 | -0.018 | -0.001 | -0.019 | 0.021 | 0.019 | -0.003 | 0.028
NFATC2 (UniProt Q13469) | -0.12 | -0.118 | 0.021 | -0.028 | 0.06 | 0.004 | 0.1 | -0.047 | -0.007 | -0.025 | -0.003 | 0.03 | -0.021 | 0.085 | -0.017 | 0.133 | 0 | 0.059 | -0.02 | 0.117
NUF2 (UniProt Q9BZD4) | 0 | -0.13 | 0.03 | 0.021 | -0.007 | 0.027 | 0.264 (active) | -0.012 | 0.013 | -0.033 | -0.002 | -0.028 | -0.024 | -0.023 | -0.019 | -0.103 | 0.023 | 0.008 | -0.087 | 0.053

From the supplement of paper PMC10849652
